About 79,000 compounds went through this panel and 15% of them were active in at least one assay; those are over-represented in the sample as a whole. Activity calls are given as the source filed them. No stated cut-off is given here; in the data, active means growth inhibition above about 70%; inactive means the rest.
Columns and labels:
[1] = NCI Yeast Anticancer Drug Screen. Data for the rad50 strain (AID 155);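 further: 0% = growth of vehicle-only cultures of the same strain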; settings: S. cerevisiae rad50 strain growth inhibition, active compounds read high
Outline: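 Readout: growth inhibition relative to vehicle-treated cultures. Compound exposure was carried out in a genetically defined yeast strain deficient in DNA damage repair.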

[2] = NCI Yeast Anticancer Drug Screen. Data for the mec2-1 strain (AID 157); settings: S. cerevisiae mec2-1 strain, active compounds read high
Outline: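 Strain: mec2-1 (DNA repair/cell cycle alteration). Compound exposure, then growth measured; inhibition expressed relative to vehicle.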

[3] = NCI Yeast Anticancer Drug Screen. Data for the sgs1 mgt1 strain (AID 161);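 further: 0% = growth of cultures given vehicle only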; settings: S. cerevisiae sgs1 mgt1 strain, active compounds read high
Outline: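 Test agents were incubated with a DNA-repair-mutant yeast strain. Growth was then read and compared against vehicle-treated controls.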

[4] = NCI Yeast Anticancer Drug Screen. Data for the cln2 rad14 strain (AID 165);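 further: 0% = growth equal to vehicle treated cultures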; settings: S. cerevisiae cln2 rad14 strain, active compounds read high
Outline: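 Compounds are applied to the cln2 rad14 yeast strain, and growth is then compared with that of vehicle-treated cultures to give inhibition.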

[5] = NCI Yeast Anticancer Drug Screen. Data for the bub3 strain (AID 167); settings: S. cerevisiae bub3 mutant strain, active compounds read high
Outline: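 Readout: yeast growth inhibition, expressed relative to vehicle-only wells. The test organism is a mutant strain from a panel with lesions in DNA repair or checkpoint genes.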

[6] = NCI Yeast Anticancer Drug Screen. Data for the mlh1 rad18 strain (AID 175); settings: S. cerevisiae mlh1 rad18 strain growth inhibition, active compounds read high
Outline: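 Read-out is yeast growth inhibition, calculated against vehicle-only controls. The compound was applied to a strain engineered with DNA damage repair alterations.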

[7] = at 5.0 µM (retest, dose inferred, filed as 0.5)
[8] = at 50.0 µM (retest, dose inferred, filed as 5.0)

Measured: growth inhibition

O=[N+]([O-])c1ccc(SCc2ccccc2)c2nonc12
active: [1]; at 50.0 µM 86.8% | [2]; [8] 99% | [2]; at 50.0 µM 89.5% | [3]; [8] 87% | [3]; at 50.0 µM 88% | [4]; [8] 77% | [4]; at 50.0 µM 88.9% | [5]; [8] 97% | [5]; at 50.0 µM 88.7% | [6]; [8] 81% | [6]; at 50.0 µM 86%
inactive: [1]; [7] 13% | [1]; [8] 63% | [2]; [7] 12% | [3]; [7] 14% | [4]; [7] 13% | [5]; [7] 11% | [6]; [7] 22%

C=C1CC2(CCCC3(CC(=C)C(=O)O3)C2(C)C)OC1=O (configuration not stated)
active: [1]; [8] 96% | [2]; [8] 98% | [3]; [8] 97% | [4]; [8] 96% | [5]; [8] 96% | [6]; [8] 97%
inactive: [1]; [7] 20% | [1]; at 50.0 µM 33% | [2]; [7] 14% | [2]; at 50.0 µM 38.4% | [3]; [7] 57% | [3]; at 50.0 µM 38.8% | [4]; [7] 15% | [4]; at 50.0 µM 23.1% | [5]; [7] 7% | [5]; at 50.0 µM 44.6% | [6]; [7] 12% | [6]; at 50.0 µM 66.6%

O/N=C1/CC2CCCc3ccc4cccc1c4c32 (configuration not stated)
active: [5]; at 50.0 µM 81.8%
inactive: [1]; [7] -18% | [1]; [8] -10% | [1]; at 50.0 µM 60.2% | [2]; [7] -18% | [2]; [8] -3% | [2]; at 50.0 µM 22.4% | [3]; [7] -18% | [3]; [8] 15% | [3]; at 50.0 µM 22.9% | [4]; [7] -24% | [4]; [8] -20% | [4]; at 50.0 µM 12.2% | [5]; [7] -12% | [5]; [8] 25% | [6]; [7] -26% | [6]; [8] 3% | [6]; at 50.0 µM -4%

Cc1cc(C)nc(NS(=O)(=O)c2ccc(NC(=O)c3cccnc3Nc3cccc(Cl)c3)cc2)n1
active: [6]; at 50.0 µM 81.5%
inactive: [1]; [7] -2% | [1]; [8] 33% | [1]; at 50.0 µM 45.9% | [2]; [7] -9% | [2]; [8] 34% | [2]; at 50.0 µM 13.1% | [3]; [7] 6% | [3]; [8] 51% | [3]; at 50.0 µM 54.9% | [4]; [7] -10% | [4]; [8] 35% | [4]; at 50.0 µM 22.1% | [5]; [7] -6% | [5]; [8] 41% | [5]; at 50.0 µM 25.5% | [6]; [7] -1% | [6]; [8] 53%

Nc1cc(Br)cc2c1[nH]c1ccc(Br)cc12
inactive: [1]; [7] 46% | [2]; [7] 16% | [3]; [7] 59% | [4]; [7] 3% | [5]; [7] 18% | [6]; [7] 58%
active: [1]; [8] 98% | [1]; at 50.0 µM 98.6% | [2]; [8] 98% | [2]; at 50.0 µM 99% | [3]; [8] 99% | [3]; at 50.0 µM 98.1% | [4]; [8] 97% | [4]; at 50.0 µM 97.8% | [5]; [8] 98% | [5]; at 50.0 µM 98.5% | [6]; [8] 98% | [6]; at 50.0 µM 98.9%

O=c1[nH]n(CCc2ccccn2)c(=O)c(Cl)c1Cl
inactive: [1]; [7] -5% | [1]; [8] -5% | [1]; at 50.0 µM 9.25% | [2]; [7] -9% | [2]; [8] -1% | [2]; at 50.0 µM 1.95% | [3]; [7] -3% | [3]; [8] -26% | [3]; at 50.0 µM 12.4% | [4]; [7] 2% | [4]; [8] 6% | [4]; at 50.0 µM -6.2% | [5]; [7] 2% | [5]; [8] 7% | [5]; at 50.0 µM -11.2% | [6]; [7] -17% | [6]; [8] 13% | [6]; at 50.0 µM -17.2%

NC(=O)NC(=O)N/N=C/c1ccc([N+](=O)[O-])o1
inactive: [1]; [7] 2% | [1]; [8] 25% | [2]; [7] 1% | [2]; [8] 20% | [2]; at 50.0 µM 22.9% | [3]; [7] 5% | [3]; [8] 27% | [3]; at 50.0 µM 68.2% | [4]; [7] -1% | [4]; [8] 12% | [4]; at 50.0 µM 38% | [5]; [7] -5% | [5]; [8] 17% | [5]; at 50.0 µM 27.2% | [6]; [7] 4% | [6]; [8] 40% | [6]; at 50.0 µM 61.5%
active: [1]; at 50.0 µM 74.8%

COc1ccc2nc3cc(Cl)ccc3c(NCCC[N+](C)(C)CCCCCCCCCCCCCCCC[N+](C)(C)CCCNc3c4ccc(Cl)cc4nc4ccc(OC)cc34)c2c1
inactive: [1]; at 50.0 µM 49.2% | [2]; at 50.0 µM 43.6% | [3]; at 50.0 µM 40.4% | [5]; at 50.0 µM 47.2%
active: [1]; [7] 85% | [1]; [8] 99% | [2]; [7] 76% | [2]; [8] 99% | [3]; [7] 77% | [3]; [8] 98% | [4]; [7] 76% | [4]; [8] 98% | [4]; at 50.0 µM 76.6% | [5]; [7] 85% | [5]; [8] 99% | [6]; [7] 92% | [6]; [8] 99% | [6]; at 50.0 µM 97.8%

O=[N+]([O-])c1ccc(S(=O)/N=C/c2ccccc2)c([N+](=O)[O-])c1 (configuration not stated)
inactive: [1]; [7] -2% | [1]; at 50.0 µM 48.2% | [2]; [7] -4% | [2]; at 50.0 µM 45.5% | [3]; [7] 2% | [3]; at 50.0 µM 67.6% | [4]; [7] 1% | [4]; at 50.0 µM 9% | [5]; [7] -4% | [5]; at 50.0 µM 25.9% | [6]; [7] -4%
active: [1]; [8] 96% | [2]; [8] 98% | [3]; [8] 94% | [4]; [8] 82% | [5]; [8] 97% | [6]; [8] 97% | [6]; at 50.0 µM 74.3%
